Experimental data published in PubChem BioAssay (NCI).
About 79,000 compounds went through this panel and 15% of them were active in at least one assay; those are over-represented in the sample as a whole. The source made the active and inactive calls. Cut-off read from the data, not from the text of the source: active = growth inhibition above about 70%; inactive = the rest.

Columns and labels:
[1] = NCI Yeast Anticancer Drug Screen. Data for the rad52 strain (AID 147);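 note: 0% = growth of vehicle-treated control cultures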; conditions: S. cerevisiae rad52 mutant growth inhibition, active compounds read high
Method in brief: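 Growth of repair-deficient yeast cells was compared between compound-treated and vehicle-treated cultures to give percent inhibition.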

[2] = NCI Yeast Anticancer Drug Screen. Data for the wt1 strain (AID 149);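 note: 0% = growth of vehicle-treated wt1 cultures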; conditions: S. cerevisiae wt1 strain (SPY 50644) growth inhibition, active compounds read high
Method in brief: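 Growth inhibition read against vehicle controls after compound exposure of the wt1 yeast strain.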

[3] = NCI Yeast Anticancer Drug Screen. Data for the rad50EPP+ strain (AID 151);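 note: 0% = growth of vehicle-treated control cultures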; conditions: S. cerevisiae rad50 mutant strain, active compounds read high
Method in brief: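 Measured: growth inhibition of rad50EPP+ yeast. Reference: vehicle-treated controls. Screen uses strains with defined genetic alterations in DNA damage repair or cell cycle control.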

[4] = NCI Yeast Anticancer Drug Screen. Data for the mgt1 strain (AID 153); conditions: S. cerevisiae mgt1 mutant growth inhibition, active compounds read high
Method in brief: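 Compounds were applied to mgt1 mutant yeast, and growth was then compared against vehicle-treated control cultures to give percent inhibition.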

[5] = NCI Yeast Anticancer Drug Screen. Data for the rad50 strain (AID 155);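 note: 0% = growth of vehicle-only cultures of the same strain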; conditions: S. cerevisiae rad50 strain growth inhibition, active compounds read high
Method in brief: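 Readout: growth inhibition relative to vehicle-treated cultures. Compound exposure was carried out in a genetically defined yeast strain deficient in DNA damage repair.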

[6] = NCI Yeast Anticancer Drug Screen. Data for the mec2-1 strain (AID 157); conditions: S. cerevisiae mec2-1 strain, active compounds read high
Method in brief: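 Compounds were applied to mec2-1 yeast cells. Their growth was then compared with that of vehicle-treated cultures to give growth inhibition.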

[7] = NCI Yeast Anticancer Drug Screen. Data for the rad14 strain (AID 159);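 note: 0% = growth of vehicle-treated control cultures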; conditions: S. cerevisiae rad14 strain growth inhibition, active compounds read high
Method in brief: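 Growth inhibition vs vehicle controls; genetically altered yeast strain (DNA damage repair defect) treated with test compounds.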

[8] = NCI Yeast Anticancer Drug Screen. Data for the sgs1 mgt1 strain (AID 161);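 note: 0% = growth of cultures given vehicle only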; conditions: S. cerevisiae sgs1 mgt1 strain, active compounds read high
Method in brief: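 Growth of a repair-deficient yeast mutant was monitored after compound treatment and expressed as inhibition relative to vehicle-treated cultures.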

[9] = NCI Yeast Anticancer Drug Screen. Data for the CLN2oe strain (AID 163);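 note: 0% = growth of vehicle-only control cultures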; conditions: S. cerevisiae CLN2oe strain, active compounds read high
Method in brief: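 Cells of an engineered yeast line with disturbed cell-cycle regulation are treated with compound. Inhibition of growth is then calculated relative to the vehicle-treated reference.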

[10] = NCI Yeast Anticancer Drug Screen. Data for the cln2 rad14 strain (AID 165);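 note: 0% = growth equal to vehicle treated cultures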; conditions: S. cerevisiae cln2 rad14 strain, active compounds read high
Method in brief: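 Strain: cln2 rad14 yeast, altered in cell cycle control and DNA damage repair. Read-out: growth inhibition vs vehicle.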

[11] = NCI Yeast Anticancer Drug Screen. Data for the bub3 strain (AID 167); conditions: S. cerevisiae bub3 mutant strain, active compounds read high
Method in brief: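 Readout: yeast growth inhibition, expressed relative to vehicle-only wells. The test organism is a mutant strain from a panel with lesions in DNA repair or checkpoint genes.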

[12] = NCI Yeast Anticancer Drug Screen. Data for the wt2 strain (AID 169);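 note: 0% = growth of vehicle-treated yeast cultures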; conditions: S. cerevisiae wt2 strain growth inhibition, active compounds read high
Method in brief: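 Growth of compound-treated yeast is measured and expressed as inhibition relative to vehicle-only controls.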

[13] = NCI Yeast Anticancer Drug Screen. Data for the mlh1 strain (AID 171);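 note: 0% = growth of vehicle-treated control cultures of the same strain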; conditions: S. cerevisiae mlh1 strain growth inhibition, active compounds read high
Method in brief: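 Test agents were incubated with yeast bearing a defined DNA damage repair or cell cycle control alteration; values are growth inhibition normalised to vehicle-treated cultures.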

[14] = NCI Yeast Anticancer Drug Screen. Data for the sgs1 strain (AID 173);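 note: 0% = growth of vehicle-only control cultures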; conditions: S. cerevisiae sgs1 mutant, active compounds read high
Method in brief: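 Strain with an altered DNA repair or cell cycle pathway exposed to compound. Growth then measured. Value = inhibition versus vehicle control.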

[15] = NCI Yeast Anticancer Drug Screen. Data for the mlh1 rad18 strain (AID 175); conditions: S. cerevisiae mlh1 rad18 strain growth inhibition, active compounds read high
Method in brief: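 A repair-deficient yeast strain is exposed to test compound, and growth is scored relative to vehicle-treated controls.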

[16] = NCI Yeast Anticancer Drug Screen. Data for the rad18 strain (AID 177); conditions: S. cerevisiae rad18 mutant growth inhibition, active compounds read high
Method in brief: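 DNA-repair-defective yeast; compound treatment; growth inhibition scored against vehicle.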

[17] = at 5.0 µM (retest, dose inferred, filed as 0.5)
[18] = at 50.0 µM (retest, dose inferred, filed as 5.0)

Measured: growth inhibition

Nc1nc(N)c2c(Cl)c(CNc3ccc(C(=O)NC(CC(=O)O)C(=O)O)cc3)ccc2n1 (stereo unspecified)
active: [1]; at 33.0 µM 80% | [1]; at 100.0 µM 91% | [2]; at 100.0 µM 74% | [5]; at 50.0 µM 77.5% | [5]; at 100.0 µM 80% | [6]; at 11.0 µM 75% | [6]; at 33.0 µM 93% | [6]; [18] 90% | [6]; at 50.0 µM 87.8% | [6]; at 100.0 µM 95% | [7]; at 100.0 µM 78% | [11]; at 100.0 µM 72% | [16]; at 33.0 µM 78% | [16]; at 100.0 µM 84%
inactive: [1]; at 1.2 µM 40% | [1]; at 3.7 µM 35% | [1]; at 11.0 µM 52% | [2]; at 1.2 µM 19% | [2]; at 3.7 µM 15% | [2]; at 11.0 µM 17% | [2]; at 33.0 µM 42% | [3]; at 1.2 µM 10% | [3]; at 3.7 µM 6% | [3]; at 11.0 µM 13% | [3]; at 33.0 µM 17% | [3]; at 100.0 µM 41% | [4]; at 1.2 µM 6% | [4]; at 3.7 µM -3% | [4]; at 11.0 µM -2% | [4]; at 33.0 µM 30% | [4]; at 100.0 µM 55% | [5]; at 1.2 µM 12% | [5]; at 3.7 µM 18% | [5]; [17] 8% | [5]; at 11.0 µM 14% | [5]; at 33.0 µM 65% | [5]; [18] 47% | [6]; at 1.2 µM 14% | [6]; at 3.7 µM 28% | [6]; [17] 0% | [7]; at 1.2 µM -8% | [7]; at 3.7 µM -11% | [7]; at 11.0 µM -18% | [7]; at 33.0 µM 44% | [8]; [17] 20% | [8]; [18] 50% | [8]; at 50.0 µM 55.5% | [9]; at 1.2 µM -5% | [9]; at 3.7 µM 15% | [9]; at 11.0 µM 12% | [9]; at 33.0 µM 22% | [9]; at 100.0 µM 34% | [10]; [17] 20% | [10]; [18] 16% | [10]; at 50.0 µM 19.4% | [11]; at 1.2 µM 3% | [11]; at 3.7 µM -10% | [11]; [17] -9% | [11]; at 11.0 µM 14% | [11]; at 33.0 µM 7% | [11]; [18] 26% | [11]; at 50.0 µM 43.5% | [12]; at 1.2 µM -42% | [12]; at 3.7 µM -44% | [12]; at 11.0 µM -42% | [12]; at 33.0 µM -1% | [12]; at 100.0 µM 28% | [13]; at 1.2 µM 16% | [13]; at 3.7 µM 12% | [13]; at 11.0 µM 1% | [13]; at 33.0 µM 25% | [13]; at 100.0 µM 44% | [14]; at 1.2 µM 30% | [14]; at 3.7 µM 22% | [14]; at 11.0 µM 31% | [14]; at 33.0 µM 45% | [14]; at 100.0 µM 66% | [15]; [17] 12% | [15]; [18] 46% | [15]; at 50.0 µM 52.1% | [16]; at 1.2 µM 48% | [16]; at 3.7 µM 54% | [16]; at 11.0 µM 57%

C[N+]1(CCCl)CC[N+](C)(CCCl)CC1 (stereo unspecified)
active: [1]; at 100.0 µM 95% | [2]; at 100.0 µM 95% | [4]; at 100.0 µM 97% | [5]; [18] 95% | [5]; at 50.0 µM 97.2% | [5]; at 100.0 µM 96% | [6]; at 33.0 µM 81% | [6]; [18] 99% | [6]; at 50.0 µM 96.7% | [6]; at 100.0 µM 98% | [7]; at 100.0 µM 96% | [8]; [18] 98% | [8]; at 50.0 µM 96.1% | [9]; at 100.0 µM 95% | [10]; [18] 96% | [10]; at 50.0 µM 94.3% | [11]; [17] 78% | [11]; [18] 98% | [11]; at 50.0 µM 97% | [11]; at 100.0 µM 97% | [12]; at 100.0 µM 94% | [13]; at 100.0 µM 94% | [14]; at 100.0 µM 96% | [15]; [18] 97% | [15]; at 50.0 µM 97.6% | [16]; at 100.0 µM 97%
inactive: [1]; at 1.2 µM 0% | [1]; at 3.7 µM 3% | [1]; at 11.0 µM 5% | [1]; at 33.0 µM 36% | [2]; at 1.2 µM 0% | [2]; at 3.7 µM -1% | [2]; at 11.0 µM 1% | [2]; at 33.0 µM 14% | [3]; at 1.2 µM 0% | [3]; at 3.7 µM 0% | [3]; at 11.0 µM 2% | [3]; at 33.0 µM 7% | [3]; at 100.0 µM 56% | [4]; at 1.2 µM -2% | [4]; at 3.7 µM 1% | [4]; at 11.0 µM 3% | [4]; at 33.0 µM 29% | [5]; at 1.2 µM 1% | [5]; at 3.7 µM 2% | [5]; [17] 18% | [5]; at 11.0 µM 4% | [5]; at 33.0 µM 48% | [6]; at 1.2 µM -3% | [6]; at 3.7 µM -3% | [6]; [17] 21% | [6]; at 11.0 µM 2% | [7]; at 1.2 µM 1% | [7]; at 3.7 µM 3% | [7]; at 11.0 µM 7% | [7]; at 33.0 µM 56% | [8]; [17] 29% | [9]; at 1.2 µM -3% | [9]; at 3.7 µM -2% | [9]; at 11.0 µM 3% | [9]; at 33.0 µM 32% | [10]; [17] 2% | [11]; at 1.2 µM 1% | [11]; at 3.7 µM 1% | [11]; at 11.0 µM -5% | [11]; at 33.0 µM 29% | [12]; at 1.2 µM 0% | [12]; at 3.7 µM 0% | [12]; at 11.0 µM 1% | [12]; at 33.0 µM 14% | [13]; at 1.2 µM 0% | [13]; at 3.7 µM -1% | [13]; at 11.0 µM 0% | [13]; at 33.0 µM 13% | [14]; at 1.2 µM 0% | [14]; at 3.7 µM -1% | [14]; at 11.0 µM 1% | [14]; at 33.0 µM 34% | [15]; [17] 13% | [16]; at 1.2 µM -2% | [16]; at 3.7 µM -1% | [16]; at 11.0 µM 5% | [16]; at 33.0 µM 61%
